# According to ChEMBL document CHEMBL3433997, “St. Jude Leishmania screening dataset” (2016):
# How the values were obtained:
# Type in all cases: functional
# [1] = molecular target: Solute carrier family 2, facilitated glucose transporter member 1 (Homo sapiens) (UniProt P11166); experiment: ST_JUDE_LEISH: Cytotoxicity at 2uM final concentration against transgenic Leishmania Mexicana promastigotes LmGLUT1 that are glucose transport deficient and complemented with the human glucose transporter GLUT1. Activity is measured by DNA content using SYBR green in vitro
# Sequence of Solute carrier family 2, facilitated glucose transporter member 1 (Homo sapiens) (P11166 whole entry): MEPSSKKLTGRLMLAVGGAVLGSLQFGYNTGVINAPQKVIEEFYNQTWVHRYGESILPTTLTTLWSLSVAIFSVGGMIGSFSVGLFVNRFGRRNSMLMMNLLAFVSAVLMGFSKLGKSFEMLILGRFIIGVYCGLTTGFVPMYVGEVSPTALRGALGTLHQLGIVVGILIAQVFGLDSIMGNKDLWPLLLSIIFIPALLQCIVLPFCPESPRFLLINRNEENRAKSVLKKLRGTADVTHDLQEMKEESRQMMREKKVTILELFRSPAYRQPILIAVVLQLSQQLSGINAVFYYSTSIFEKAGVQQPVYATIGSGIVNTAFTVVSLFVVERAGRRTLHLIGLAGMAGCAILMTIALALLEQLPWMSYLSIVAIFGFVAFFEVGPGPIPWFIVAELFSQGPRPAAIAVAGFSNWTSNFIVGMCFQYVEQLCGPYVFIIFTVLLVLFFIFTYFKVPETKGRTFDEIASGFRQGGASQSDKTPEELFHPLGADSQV
# [2] = molecular target: Hexose transporter 1 (Plasmodium falciparum) (UniProt O97467); experiment: ST_JUDE_LEISH: Cytotoxicity at 2uM final concentration against transgenic Leishmania Mexicana promastigotes LmPfHT that are glucose transport deficient and complemented with the Plasmodium falciparum hexose transporter. Activity is measured by DNA content using SYBR green in vitro
# [3] = molecular target: Glucose transporter (Leishmania mexicana) (UniProt O61059); experiment: ST_JUDE_LEISH: Cytotoxicity at 2uM final concentration against transgenic Leishmania Mexicana promastigotes LmGT2 that are glucose transport deficient and complemented with the L. Mexicana glucose transporter 2. Activity is measured by DNA content using SYBR green in vitro
SMILES,inhibition [1] [%],inhibition [2] [%],inhibition [3] [%]
Fc1ccc(Nc2ccnc3cc(-c4ccc(CNCCN5CCOCC5)o4)ccc23)c(Cl)c1,2.04,2.02,2.34
O=C(N/C(=C/c1cccc([N+](=O)[O-])c1)c1nc2ccccc2[nH]1)c1cccc(Br)c1,2.64,1.64,-0.27
N#Cc1ccc(-c2ccc(C(=O)NC3CCN(CCN4CCC(c5cn(CCO)c6ccccc56)CC4)CC3)cc2)cc1,1.3,1.27,1.44
COc1ccc(-n2nc(C)cc2C(=O)NCc2ccc(-c3c(C)noc3C)cc2)cc1,2.56,2.4,-0.58
O=C(NCCCc1ccccc1)c1csc(C2CCCN(C(=O)c3ccc(O)c(-c4ccccc4)c3)C2)n1 (stereo not drawn),2.11,0.46,-4.23
CCN(CC)CCCC(C)Nc1ccnc2ccc(-c3ccccc3)cc12 (stereo not drawn),-0.2,-0.17,1.04
COc1cc2nc(N3CCC(CNC(=O)c4ccc(-c5ccc(C(=O)N(C)C)cc5C)cc4)CC3)nc(N3CCN(C)CC3)c2cc1OC,-0.31,0.88,1.23
CCOC(=O)C1CCN(CCCNC(=O)/C(=C/C=C/c2cc3cc(Cl)c(Cl)cc3[nH]2)OC)CC1,-1.12,4.1,0.42
COC(=O)c1ccc2[nH]cc(C3CCN(CCC4CCN(C(=O)/C=C/c5ccc(Cl)c(Cl)c5)CC4)CC3)c2c1,6.59,4.72,5.91
COc1cccc(-c2cc(C(=O)Nc3ccc4[nH]c(-c5ccccc5)nc4c3)[nH]n2)c1,4.77,3.14,1.09
O=C(Nc1cccc(-c2ccc(-c3nc4cc(C(F)(F)F)ccc4[nH]3)s2)c1)c1cccnc1,4.93,4.73,4.16
O=C(O)c1ccc(-c2cnc3ccc(NC4CCC(O)CC4)nn23)cc1 (stereo not drawn),0.42,0.39,-0.34
CCOc1ccccc1CNc1nccc(NCc2ccccc2OC)n1,2.53,4.16,2.05
COc1ccc(CNc2nc(NCc3ccc(C(F)(F)F)cc3)c3cc(OC)c(OC)cc3n2)cc1OC,20.1,19.9,14.3
COc1ccc(C(=O)CCC(=O)N(Cc2ccc(-c3ccc(CNCCc4ccc(S(C)(=O)=O)cc4)cn3)cc2)Cc2ccc3c(c2)OCO3)cc1F,1.12,-0.05,-0.58
COc1ccc2nc(C)cc(NC3Cc4ccccc4C3)c2c1,7.7,5.19,0.76

SMILES,inhibition [1] [%],inhibition [2] [%],inhibition [3] [%]
CCc1ccc(C2CCN(CCCCNC(=O)c3ccc(NC(=O)c4ccc(Cl)cc4)cc3)CC2)c(OCC(=O)OC)c1,-0.04,1.79,1.25
Cc1nc(N)nc(N)c1-c1ccc(Br)c(Br)c1,4.47,4.38,3.4
Cc1cc(-c2ccc(CN3Cc4ccccc4C3)cc2)ccc1S(=O)(=O)NCCN1CCCC1,40.3,17.2,11
COc1cc(NC(=O)/C=C/c2cc3ccccc3n2C)ccc1OCCN(C(C)C)C(C)C,4.23,4.39,3.12
CCCC(=O)c1cnc2c(OCCCc3c[nH]cn3)cccc2c1Nc1c(C)cccc1C,2.21,1.13,-1.19
CN(C)c1ccc(-c2cscc2C(=O)NC2CCCN(Cc3cccnc3)C2)cc1 (stereo not drawn),-0.4,-0.27,-0.28
CC(C)N1CCC(N(Cc2ccc(-c3ccc(C(F)(F)F)cc3)cc2)C(=O)Cn2c(CCc3cccc(F)c3F)cc(=O)c3ccccc32)CC1,0.12,1.55,1.16
COC(=O)c1cccc(CNCc2cccc(-c3ccc(-c4nc5cccc(C)c5[nH]4)cc3)c2)c1,11.9,7.9,8.52
CS(=O)(=O)c1ccc(-c2cnc(N)c(-c3ccc(O)cc3)c2)cc1,2.19,1.67,1.48
CNC(=O)c1cnc(Nc2ccc(N3CCOCC3)cc2)nc1Nc1cccc(O)c1,3.92,5.41,-1.69
O=[N+]([O-])c1cccc(CNC2CCN(Cc3ccc4ccccc4c3)CC2)c1,19,12.4,10.9
Cc1cc(-c2ccc(S(=O)(=O)Nc3cc4c(cc3OC(C)C)CCN(C)CC4)cc2)ccc1Cl,-2.82,-1.99,-2.35
CC1CCN(CC[C@H]2CCCN2S(=O)(=O)c2cccc(NC(=O)c3ccc(-c4ccc(Cl)cc4)o3)c2)CC1,-0.33,1.69,-0.14
CC(=O)Nc1cccc(/C=C/C(=O)N2CCC(N3CCCCC3)CC2)c1,2.23,1.03,5.39
CN(C)CCOc1ccc(N2CCN(CCCCNC(=O)c3ccc(/C=C/c4cc(Cl)cc(Cl)c4)cc3)CC2)cc1,-0.63,0.08,-0.38
